# Most compounds without a hit are left out; they make up all but 0.38% or so of the library.
# Cdc42 wt: human Cdc42 wildtype GTP binding change, either direction; P60953; GST-Cdc42 beads, Bodipy-GTP binding, flow cytometry; actives lie on both sides; percent activity (GTP binding), % at 10 µM; hit rate 0.2% among 190,000; AID 761;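 active = percent activity GTP binding at least 20 points away from the 100% baseline, either down as inhibitor or up as activator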;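 note: median bead fluorescence of bound Bodipy-FL-GTP at 100 nM; 0% = excess unlabeled GTP control and 100% = no compound control; below 100% means less GTP binding so inhibitor and above means activator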
# Target sequence (P60953 whole entry, looked up): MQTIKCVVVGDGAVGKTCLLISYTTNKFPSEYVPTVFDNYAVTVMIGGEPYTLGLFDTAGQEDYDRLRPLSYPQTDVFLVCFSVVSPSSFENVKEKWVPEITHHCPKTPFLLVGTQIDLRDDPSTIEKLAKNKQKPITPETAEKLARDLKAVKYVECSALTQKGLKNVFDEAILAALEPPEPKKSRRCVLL
# Rab7 wt modul: dog Rab7 wildtype GTP binding, inhibitors and activators; GST-Rab7 beads, fluorescent GTP binding, flow cytometry; actives lie on both sides; untreated = 100%, excess cold GTP = 0%; GTP binding activity (percent of control), % at 10 µM; hit rate 0.055% among 190,000; AID 758;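 active = fluorescent GTP binding to Rab7 beads changed by at least 20 points from the 100% baseline, either direction, mostly lower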;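 note: median green fluorescence of bound Bodipy-FL-GTP per Rab7 bead population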
# Rab2 wt GTP: changes GTP binding to wildtype dog Rab2A, up or down | hit rate 0.19% among 190,000 | GTP binding activity, % at 10 µM | P61105 | GST-Rab2 wt beads, Bodipy-GTP binding, flow cytometry | AID 760;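 active = GTP binding activity at least 20 points away from 100%, either lowered or raised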;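 note: 0% = beads with excess unlabeled GTP and 100% = no-compound control corrected for plate trend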
# Rac1 wt GTP bind: modulators of human Rac1 wildtype GTP binding; P63000; GST-Rac1 beads, fluorescent GTP binding, flow cytometry; actives lie on both sides; 0 = cold GTP competed, 100 = untreated; GTP binding activity (% of control), % at 10 µM; hit rate 0.27% among 190,000;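 active = GTP binding activity at least 20 points away from the 100% control level, either lower or higher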
# HRas wt GTP bind: modulators of GTP binding to human HRas wildtype; P01112; GST-Ras wt beads, Bodipy-FL-GTP binding, flow cytometry; actives lie on both sides; GTP binding activity, % at 10 µM; hit rate 0.14% among 190,000; AID 759;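 active = GTP binding activity at least 20% away from the 100% baseline, either lowered as inhibitor or raised as activator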;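 note: 0% = unlabeled GTP competition control and 100% = no-compound control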
# Target sequence (P01112 whole entry, looked up): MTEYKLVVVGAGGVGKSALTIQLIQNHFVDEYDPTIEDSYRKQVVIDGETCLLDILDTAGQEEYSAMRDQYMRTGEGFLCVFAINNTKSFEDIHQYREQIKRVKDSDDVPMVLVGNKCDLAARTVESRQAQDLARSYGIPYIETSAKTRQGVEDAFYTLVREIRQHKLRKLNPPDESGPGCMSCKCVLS
# Rac1 mut GTP: alters GTP binding to activated mutant human Rac1. GST-Rac1 activated beads, fluorescent GTP binding, flow cytometry; actives lie on both sides; 100% means binding = to untreated wells. percent activity (GTP binding), % at 10 µM. hit rate 0.11% among 190,000. AID 764;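 active = GTP binding at least 20 percentage points away from the 100% baseline, in either direction, so actives lie on both sides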
# * hit, by the source's call; [ ] = another dose, or the depositor's remark.
SMILES,Cdc42 wt,Rab7 wt modul,Rab2 wt GTP,Rac1 wt GTP bind,HRas wt GTP bind,Rac1 mut GTP
NC(=O)c1c(NC(=O)c2ccncc2)sc2c1CCCC2,85,94,86,87,88,92
O=C(OC1CCCCC1=O)c1cc(Cl)ccc1[N+](=O)[O-] (stereo unspecified),96,96,98,99,96,98
O=C(CN1CCCCC1)N1CCCc2ccccc21,104,100,102,106,103,101
COc1ccc(/C=N/Nc2ncnc3sc(C)c(C)c23)cc1,93,97,96,96,96,95
COc1cc(-c2cc(=O)c3c(O)cc(O)cc3o2)ccc1O,82,93,83,78*,83,88
Cc1[nH]c2ccccc2c1SCC(=O)N1CCCCCC1,96,102,96,101,100,95
COC(=O)c1ccc2nc(Nc3nc4c(F)cc(F)cc4s3)sc2c1,82,85,79*,81,85,80
O=C(NNc1nc2c(F)cccc2s1)c1cc(=O)c2ccccc2o1,81,100,83,84,86,76*
Cc1nc2sccn2c1-c1nc(-c2cc3ccccc3o2)cs1,83,87,77*,79*,81,91
COCCNC(=O)c1cc(S(=O)(=O)N2CCOCC2)ccc1SCc1cccc(OC)c1OC,99,100,100,98,100,98
O=C(Nc1cccc(-c2ccc3nncn3n2)c1)c1ccco1,86,91,87,77*,85,89
N#CC(C#N)=C(Nc1ccc(F)cc1)SCc1cccc(Br)c1,127*[activator],101,109,134*[activator],101,104
O=C(NCCc1c[nH]c2ccccc12)c1cccc(S(=O)(=O)Nc2ccccc2Cl)c1,93,88,79*,80,83,89
CCOC(=O)c1c(CSc2ccccc2)n(C)c2cc(Br)c(OCC(O)CNC(CO)(CO)CO)cc12 (stereo unspecified),113,104,107,120*[activator],113,113
COc1cc2[nH]c(=S)nc(NC3CCCCCC3)c2cc1OC,69*,88,69*,60*,66*,83
CCOC(=O)c1c(NC(=O)C(=O)N/N=C/c2ccc(OCC)cc2)sc2c1CCCCC2,97,97,99,104,102,99
CC(C)C(=O)N1CCN(c2ccccc2NC(=O)c2cccc(Cl)c2)CC1,116,108,111,121*[activator],112,108
CS(=O)(=O)N(Cc1ccccc1)c1ccc(C(=O)Nc2cccnc2)cc1,102,96,102,104,100,99
Cn1c(O)c(C2=c3ccccc3=NC2=O)[nH]c1=S,90,94,85,79*,87,90
Cc1cc([N+](=O)[O-])nn1CCC(=O)Nc1nccs1,96,100,99,100,96,96
CC(C)Sc1nc(-c2ccccc2)cc(=O)[nH]1,115,104,109,128*[activator],110,105
COc1cc2[nH]c(=S)n(CC3CCCO3)c(=O)c2cc1OC (stereo unspecified),104,104,105,104,104,99
CC1=Nn2c(nnc2-c2ccco2)SC1,99,96,99,100,99,99
NC1=NC(=O)/C(=C/c2cn(CCC(=O)O)nc2-c2ccc(Cl)cc2)S1,85,89,81,77*,81,85
CCOC(=O)c1ccc(NC(=O)c2c(NC(=O)CCC(=O)O)sc3c2CCCCC3)cc1,89,100,92,90,93,89
SMILES,Cdc42 wt,Rab7 wt modul,Rab2 wt GTP,Rac1 wt GTP bind,HRas wt GTP bind,Rac1 mut GTP
CCOC(=O)c1c(NC(=O)/C=C/c2ccc3c(c2)OCO3)sc(C)c1C,103,100,103,102,104,101
Cc1ccccc1Nc1n[nH]c(C)c1[N+](=O)[O-],98,98,99,99,97,100
COc1ccc(-c2cc(C#N)nc(N3CCN(C)CC3)n2)cc1,102,98,103,107,101,101
O=C(CN1C(=O)C2C3c4ccccc4C(c4ccccc43)C2C1=O)Nc1cccc(C(=O)O)c1 (stereo unspecified),125*[activator],145*[activator],127*[activator],130*[activator],124*[activator],155*[activator]
C/C(=C\c1ccccc1)C(=O)Nc1ccc(S(=O)(=O)Nc2ncccn2)cc1,93,103,96,98,95,93
Cc1ccc(C)c(OCCn2cc(C(=O)O)c3ccccc32)c1,140*[activator],136*[activator],138*[activator],170*[activator],129*[activator],136*[activator]
Cc1cc(Cl)ccc1OCC(=O)OCC(=O)Nc1ccc(F)c([N+](=O)[O-])c1,77*,89,64*,97,74*,91
N#CC(C#N)=C1C=CC=CN1/C(=C\c1ccccc1Cl)C(=O)c1ccccc1,78*,97,88,92,86,82
CC(C)(C#CC(O)(c1ccccc1)c1ccccc1)N1CCCC1,95,93,95,94,92,96
Cn1c(C(=O)OCC(=O)NCc2ccco2)cc2sccc21,101,98,100,105,99,99
O=C(NCc1cccs1)c1cccn2c(=O)c3sccc3nc12,63*,92,63*,55*,66*,77*
CCn1c(=N)c(S(=O)(=O)c2ccc(C)cc2)cc2c(=O)n3ccccc3nc21,81,95,84,74*,84,90
CCOc1ccc(CCNc2ccc3nnc(-c4ccccc4)n3n2)cc1OCC,79*,88,76*,76*,74*,89
O=C(OCc1nnc(-c2ccccc2)o1)c1ccc(Cl)cc1,93,92,91,91,92,91
Cc1nc(-c2cnn(-c3ccccc3)c2)c2cc(C)oc2n1,70*,80,75*,77*,72*,79*
Cc1ccc(Nc2c(F)c(F)c(F)c(F)c2C(=O)O)cc1,128*[activator],119,127*[activator],141*[activator],117,130*[activator]
O=C(COc1ccccc1-c1ccccc1)N/N=C/c1ccncc1,60*,58*,61*,55*,59*,55*
COc1ccc(OC)c(NC(=O)CSc2ccc3nnc(-c4cccnc4)n3n2)c1,93,105,97,99,100,96
COc1ccc(-c2nnc(CSc3nc4ccccc4c(=O)n3C)o2)cc1OC,104,106,106,120*[activator],107,104
CC1CN(C(=O)c2cccc(S(=O)(=O)Nc3cc(Cl)ccc3Cl)c2)CC(C)O1 (stereo unspecified),79*,96,78*,72*,81,83
CCCn1nc([N+](=O)[O-])c(C(C#N)c2nc3ccccc3o2)c(Cl)c1=O (stereo unspecified),96,98,95,100,98,93

# Screens: PubChem, NMMLSC
